# In PubChem BioAssay (Tox21):
# Results filed as inconclusive are left out. A call without a number means that no potency is given here. The source made the active and inactive calls. Unless noted, calls follow the shape of the dose curve; as a rule, active = well fitted curve in the direction sought with a large enough effect in the repeat runs; inconclusive = weak or mixed curves; inactive = no such curve, though single readings can be large; an effect the other way counts as inactive or inconclusive.
# Columns and labels:
# [1] = qHTS assay for small molecule agonists of the p53 signaling pathway (AID 651631; calls by dose curve; also: nearly all actives have a fitted effect of over 15% in size)
# Summary of the method: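 We treat p53RE-bla HCT-116 cells with compounds for 16 h at 37 °C, add LiveBLAzer B/G FRET substrate for 2 h at room temperature, and measure fluorescence intensity.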
# [2] = qHTS assay for small molecules that induce genotoxicity in human embryonic kidney cells expressing luciferase-tagged ATAD5 (AID 651632); also: nearly all actives have a fitted effect of over 15% in size
# Summary of the method: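 Luminescence read-out: after 16 hr compound exposure at 37C, ATAD5-luciferase HEK293T cells received Amplite, 30 min RT, then CCD imaging. A rise in signal marks genotoxic stress.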
# [3] = qHTS assay for small molecule agonists of the p53 signaling pathway - cell viability (AID 651633; calls by dose curve;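 also: p53RE-bla HCT reporter cells with a stable beta-lactamase p53 reporter; nearly all actives have a fitted effect of over 30% in size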)
# Summary of the method: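 Viability counter-read: CellTiter-Glo luminescence (30 min, room temperature) in the same p53RE-bla plates. These plates had been exposed to compounds for 16 h at 37 C.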
# [4] = qHTS assay for small molecules that induce genotoxicity in human embryonic kidney cells expressing luciferase-tagged ATAD5 - cell viability (AID 651634; calls by dose curve; also: nearly all actives have a fitted effect of over 25% in size)
# Summary of the method: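 HEK293T ATAD5-luc cells, 2,000/well; compound 15.5 hr, 37C/5% CO2; CellTiter-Fluor 30 min, 37C; fluorescence read.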
# [5] = qHTS assay for small molecule disruptors of the mitochondrial membrane potential - cell viability (AID 720634; calls by dose curve;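 also: human HepG2 liver cancer cells; nearly all actives have a fitted effect of over 20% in size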)
# Summary of the method: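 Luminescence from CellTiter-Glo (ATP content) gave viability in HepG2 cells, read in the same wells as the MMP dye assay after 1 hr compound exposure at 37 C.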
# [6] = qHTS assay for small molecule disruptors of the mitochondrial membrane potential (AID 720635); also: potency is read from the fitted curve at half-maximal effect
# Summary of the method: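 Mitochondrial membrane potential tracked with Mito-MPS dye, red aggregates (ex 540/em 590 nm) against green monomers (ex 490/em 535 nm). Compound treatment 1 hr at 37C, dye 30 min in HepG2.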
# [7] = qHTS assay to test for compound auto fluorescence at 590 nm (red) in HepG2 cells (AID 720674)
# Summary of the method: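 1 hr compound incubation on HepG2 cells, 37 C, 5% CO2; plate read ex 540 nm / em 590 nm; intensities reported as Rose Bengal sodium equivalents.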
# [8] = qHTS assay to test for compound auto fluorescence at 535 nm (green) in HepG2 cells (AID 720675)
# [9] = qHTS assay to test for compound auto fluorescence at 460 nm (blue) in HEK293 cells (AID 720678)
# Summary of the method: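 HEK293 cells (2,000 per well, medium with 10% dialyzed FBS) attached for 4-5 hr at 37C, then received compound and stood overnight at 37C, 5% CO2. Blue fluorescence was read at Ex/Em 405/460 nm and expressed relative to triamterene.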
# [10] = qHTS assay to test for compound auto fluorescence at 590 nm (red) in HEK293 cells (AID 720679)
# Summary of the method: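 HEK293 cells (2,000/well, medium with 10% dialyzed FBS) attached for 4-5 hr at 37C, received 23 nL compound and were incubated overnight at 37C, 5% CO2. Red fluorescence was then read at 540/590nm Ex/Em, referenced to Rose Bengal sodium.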
# [11] = qHTS assay to test for compound auto fluorescence at 535 nm (green) in HEK293 cells (AID 720680)
# [12] = qHTS assay to test for compound auto fluorescence at 460 nm (blue) in HEK293 cell free culture (AID 720681)
# Summary of the method: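 Blue fluorescence (Ex 405/Em 460 nm, triamterene-equivalent) was read immediately after pin transfer of compound or DMSO into medium (DMEM, 10% FBS) without cells.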
# [13] = qHTS assay to test for compound auto fluorescence at 535 nm (green) in HEK293 cell free culture (AID 720682)
# Summary of the method: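 Green-channel intensity (Ex/Em 485/535 nm) was recorded from compound-treated wells containing only DMEM with 10% FBS. Fluorescein provided the equivalency standard.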
# [14] = qHTS assay to test for compound auto fluorescence at 590 nm (red) in HEK293 cell free culture (AID 720683)
# Summary of the method: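 Red-channel autofluorescence of compounds in culture medium (DMEM, 10% FBS), no cells, measured at 540/590 nm. Rose Bengal sodium is the reference fluorophore for equivalence.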
# [15] = qHTS assay to test for compound auto fluorescence at 590 nm (red) in HepG2 cell free culture (AID 720684)
# Summary of the method: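 Cell-free; medium MEM + 10% FBS; compound or DMSO added by pintool; read Ex 540/Em 590 nm; Rose Bengal sodium as red reference fluorophore.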
# [16] = qHTS assay to test for compound auto fluorescence at 460 nm (blue) in HepG2 cell free culture (AID 720685)
# Summary of the method: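 Cell-free plates of MEM plus 10% FBS received 23 nL compound or DMSO vehicle; blue-channel (405/460 nm) intensity scored against triamterene as reference fluorophore.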
# [17] = qHTS assay to test for compound auto fluorescence at 535 nm (green) in HepG2 cell free culture (AID 720686)
# [18] = qHTS assay to test for compound auto fluorescence at 460 nm (blue) in HepG2 cells (AID 720687)
# Summary of the method: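 Blue-channel autofluorescence (Ex/Em 405/460 nm, triamterene-equivalent) was measured after 1 hr compound exposure at 37 C, 5% CO2. Cells were HepG2, plated overnight at 37 C in MEM plus 10% FBS.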
# [19] = molecular target: Glucocorticoid receptor (Homo sapiens) (UniProt P04150); test: qHTS assay to identify small molecule agonists of the glucocorticoid receptor (GR) signaling pathway (AID 720691; active = well fitted activation curve with a large enough effect in the signal ratio in the repeat runs, not every such curve was filed as active; the % refers to the signal ratio); details: GR-bla HeLa, beta-lactamase reporter ratio, 18 h; activation: at 62.4 µM (top of the series)
# Chain of Glucocorticoid receptor (Homo sapiens) (P04150 whole entry, looked up): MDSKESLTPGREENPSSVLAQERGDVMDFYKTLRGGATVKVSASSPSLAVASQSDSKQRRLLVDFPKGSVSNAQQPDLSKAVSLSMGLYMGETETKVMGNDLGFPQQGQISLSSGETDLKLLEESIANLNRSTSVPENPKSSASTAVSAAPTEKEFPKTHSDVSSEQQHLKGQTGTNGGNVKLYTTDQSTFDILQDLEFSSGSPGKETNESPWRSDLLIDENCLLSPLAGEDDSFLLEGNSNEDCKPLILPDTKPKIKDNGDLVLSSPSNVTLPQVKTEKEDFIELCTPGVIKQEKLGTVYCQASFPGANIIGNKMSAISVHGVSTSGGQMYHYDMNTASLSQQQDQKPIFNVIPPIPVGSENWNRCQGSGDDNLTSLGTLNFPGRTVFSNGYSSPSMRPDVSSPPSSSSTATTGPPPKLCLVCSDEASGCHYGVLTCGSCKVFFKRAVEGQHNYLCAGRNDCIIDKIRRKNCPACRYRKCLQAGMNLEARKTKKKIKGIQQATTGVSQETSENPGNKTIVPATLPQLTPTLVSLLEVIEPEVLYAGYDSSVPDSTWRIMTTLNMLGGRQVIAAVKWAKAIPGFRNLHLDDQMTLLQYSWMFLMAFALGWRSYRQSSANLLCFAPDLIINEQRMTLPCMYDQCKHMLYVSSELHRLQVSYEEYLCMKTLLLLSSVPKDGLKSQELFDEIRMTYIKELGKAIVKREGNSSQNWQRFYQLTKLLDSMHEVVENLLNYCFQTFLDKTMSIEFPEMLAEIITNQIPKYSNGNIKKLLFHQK
# Summary of the method: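 HeLa GR-bla reporter line; cells pre-incubated 4 h, compound in DMSO 18 h at 37 C; LiveBLAzer B/G FRET substrate 2 h RT; fluorescence intensity read-out.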
# [20] = molecular target: Glucocorticoid receptor (Homo sapiens) (UniProt P04150); test: qHTS assay to identify small molecule antagonists of the glucocorticoid receptor (GR) signaling pathway (AID 720692; active = well fitted inhibition curve with a large enough effect in the signal ratio in the repeat runs, not every such curve was filed as active; the % refers to the signal ratio)
# Summary of the method: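 Read-out: beta-lactamase FRET substrate fluorescence, 2 h at room temperature, in HeLa cells stably carrying a GRE-driven bla reporter. Compounds were co-incubated with 5 nM dexamethasone agonist (final) for 18 h at 37 C.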
Structure (SMILES),Potency [1],Potency [2],Potency [3],Potency [4],Potency [5],Potency [6],outcome [7],Potency [8],Potency [9],outcome [10],outcome [11],Potency [12],outcome [13],outcome [14],outcome [15],Potency [16],Potency [17],Potency [18],Potency [19],Potency [20]
CC(=O)Oc1cc(C(F)(F)F)ccc1C(=O)O,inactive,inactive,inactive,inactive,inactive,inactive,inactive,inactive,inactive,inactive,inactive,inactive,inactive,inactive,inactive,inactive,inactive,inactive,inactive,inactive
CO/N=C(\C(=O)N[C@@H]1C(=O)N2C(C(=O)O)=C(C[N+]3(C)CCCC3)CS[C@H]12)c1csc(N)n1,inactive,inactive,inactive,inactive,inactive,inactive,inactive,inactive,inactive,inactive,inactive,inactive,inactive,inactive,inactive,inactive,inactive,inactive,inactive,inactive
CCc1ncnc2cc(OC)c(OC)cc12,inactive,inactive,inactive,inactive,inactive,inactive,inactive,inactive,inactive,inactive,inactive,inactive,,inactive,inactive,inactive,inactive,inactive,inactive,inactive
CCCCCCCCCCCCCCCC(=O)OC[C@H](COP(=O)([O-])OCC[N+](C)(C)C)OC(=O)CCCCCCCCCCCCCCC,inactive,inactive,inactive,inactive,inactive,inactive,inactive,inactive,inactive,inactive,inactive,inactive,,inactive,inactive,inactive,inactive,inactive,inactive,inactive
COC1=C(OC)C(=O)C(C/C=C(\C)CC/C=C(\C)CC/C=C(\C)CC/C=C(\C)CC/C=C(\C)CC/C=C(\C)CC/C=C(\C)CC/C=C(\C)CC/C=C(\C)CCC=C(C)C)=C(C)C1=O,inactive,inactive,inactive,inactive,inactive,inactive,inactive,inactive,inactive,inactive,inactive,inactive,inactive,inactive,inactive,inactive,inactive,inactive,inactive,inactive
COc1ccc(/C=C/C(=O)O)cc1,inactive,inactive,inactive,inactive,inactive,inactive,inactive,inactive,inactive,inactive,inactive,inactive,inactive,inactive,inactive,inactive,inactive,inactive,inactive,inactive
CN(C)CCC(O)(c1ccccc1)c1ccccc1Cl (stereo not given),inactive,inactive,inactive,inactive,inactive,inactive,inactive,inactive,inactive,inactive,inactive,inactive,inactive,inactive,inactive,inactive,inactive,inactive,inactive,inactive
CCOC(=O)COc1ccc2c(=O)cc(-c3ccccc3)oc2c1,inactive,inactive,inactive,inactive,inactive,7.5 µM (active),inactive,inactive,inactive,inactive,inactive,inactive,inactive,inactive,inactive,inactive,inactive,inactive,inactive,inactive
C=C1[C@H](CO)[C@@H](O)C[C@@H]1n1cnc2c(=O)[nH]c(N)nc21,inactive,inactive,inactive,inactive,inactive,inactive,inactive,inactive,inactive,inactive,inactive,inactive,inactive,inactive,inactive,inactive,inactive,inactive,inactive,inactive
Nc1nc(/C(=C/CC(=O)O)C(=O)N[C@@H]2C(=O)N3C(C(=O)O)=CCS[C@H]23)cs1,inactive,inactive,inactive,inactive,inactive,inactive,inactive,inactive,inactive,inactive,inactive,inactive,inactive,inactive,inactive,inactive,inactive,inactive,inactive,inactive
Cc1ncc(C[n+]2csc(CCOP(=O)(O)O)c2C)c(N)n1,inactive,inactive,inactive,inactive,inactive,inactive,inactive,inactive,inactive,inactive,inactive,inactive,,inactive,inactive,inactive,inactive,inactive,inactive,
NCCCC(=O)O,inactive,inactive,inactive,inactive,inactive,inactive,inactive,inactive,inactive,inactive,inactive,inactive,inactive,inactive,inactive,inactive,inactive,inactive,inactive,inactive
CN(C)CCc1c[nH]c2ccc(Cn3cncn3)cc12,inactive,inactive,inactive,inactive,inactive,inactive,inactive,inactive,inactive,inactive,inactive,inactive,,inactive,inactive,inactive,inactive,inactive,,
O=C(O)c1cc(O)c2c(c1)[C@H]([C@H]1c3cc(C(=O)O)cc(O)c3C(=O)c3c(O[C@@H]4O[C@H](CO)[C@@H](O)[C@H](O)[C@H]4O)cccc31)c1cccc(O[C@@H]3O[C@H](CO)[C@@H](O)[C@H](O)[C@H]3O)c1C2=O,inactive,inactive,inactive,inactive,inactive,inactive,inactive,inactive,inactive,inactive,inactive,inactive,inactive,inactive,inactive,inactive,inactive,inactive,inactive,inactive
C/C(=C\C(=O)OCCCCCCCCC(=O)O)C[C@@H]1OC[C@H](C[C@@H]2O[C@H]2[C@@H](C)[C@H](C)O)[C@@H](O)[C@H]1O,inactive,inactive,inactive,inactive,inactive,inactive,inactive,inactive,inactive,inactive,inactive,inactive,inactive,inactive,inactive,inactive,inactive,inactive,inactive,inactive
CC(C)C[C@H](NC(=O)[C@@H](COC(C)(C)C)NC(=O)[C@H](Cc1ccc(O)cc1)NC(=O)[C@H](CO)NC(=O)[C@H](Cc1c[nH]c2ccccc12)NC(=O)[C@H](Cc1cnc[nH]1)NC(=O)[C@@H]1CCC(=O)N1)C(=O)N[C@@H](CCCN=C(N)N)C(=O)N1CCC[C@H]1C(=O)NNC(N)=O,inactive,inactive,inactive,inactive,inactive,inactive,inactive,inactive,inactive,inactive,inactive,inactive,inactive,inactive,inactive,inactive,inactive,inactive,inactive,inactive
Cc1cccc(C)c1NC(=O)C1CCCCN1C (stereo not given),inactive,inactive,inactive,inactive,inactive,inactive,inactive,inactive,inactive,inactive,inactive,inactive,inactive,inactive,inactive,inactive,inactive,inactive,inactive,inactive
C[Se]CC[C@H](N)C(=O)O,inactive,inactive,inactive,inactive,inactive,inactive,inactive,inactive,inactive,inactive,inactive,inactive,inactive,inactive,inactive,inactive,inactive,inactive,inactive,inactive
NC[C@@H]1CC[C@@H](N)[C@@H](O[C@H]2[C@H](O)[C@@H](O[C@H]3O[C@H](CO)[C@@H](O)[C@H](N)[C@H]3O)[C@H](N)C[C@@H]2N)O1,inactive,inactive,inactive,inactive,inactive,inactive,inactive,inactive,inactive,inactive,inactive,inactive,inactive,inactive,inactive,inactive,inactive,inactive,inactive,inactive
C=CC1=C(C(=O)O)N2C(=O)[C@@H](NC(=O)/C(=N\O)c3csc(N)n3)[C@H]2SC1 (stereo in doubt),inactive,inactive,inactive,inactive,inactive,inactive,inactive,inactive,inactive,inactive,inactive,inactive,,inactive,inactive,inactive,inactive,inactive,,
CCOC(=O)[C@H](CCc1ccccc1)N[C@@H](C)C(=O)N1[C@H](C(=O)O)C[C@H]2CCCC[C@@H]21,inactive,inactive,inactive,inactive,inactive,inactive,inactive,inactive,inactive,inactive,inactive,inactive,inactive,inactive,inactive,inactive,inactive,inactive,inactive,inactive
CNC(=O)OCc1cccc(COC(=O)NC)n1,inactive,inactive,inactive,inactive,inactive,inactive,inactive,inactive,inactive,inactive,inactive,inactive,inactive,inactive,inactive,inactive,inactive,inactive,inactive,inactive
COc1cc2c(c(OC)c1OC)-c1c(cc3c(c1OC)OCO3)C[C@@H](C)[C@](C)(O)C2,inactive,inactive,inactive,inactive,inactive,inactive,inactive,inactive,inactive,inactive,inactive,inactive,inactive,inactive,inactive,inactive,inactive,inactive,inactive,inactive
CCOc1ccc(S(=O)(=O)O)c2cccnc12,inactive,inactive,inactive,inactive,inactive,inactive,inactive,inactive,inactive,inactive,inactive,inactive,inactive,inactive,inactive,inactive,inactive,inactive,inactive,inactive
O=C(O)[C@@H]1C[C@H](CP(=O)(O)O)CCN1,inactive,inactive,inactive,inactive,inactive,inactive,inactive,inactive,inactive,inactive,inactive,inactive,inactive,inactive,inactive,inactive,inactive,inactive,inactive,inactive
